PubChem BioAssay AID1159580 (chemical genetic matrix, 2015)
Screen size: about 5,500 compounds; about 2,000 (36%) were called active. Roughly 18% stayed inconclusive and do not appear here. The list shows a part of the results. Values without a mark were called inactive. Cut-off read from the data, not from the text of the source: active = normalized growth mostly below about 0.91 (no sharp cut-off); inconclusive = no clear call, values can overlap the other calls; inactive = mostly above about 0.92.

Experiment: chemical genetic growth profiling, strain panel (AID 1159580);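 note: tested at 20 µM; growth read once vehicle control cultures reached saturation at 30 °C; 1 = growth at the plate median or of vehicle wells; lower values mean less growth of the strain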
Conditions: S. cerevisiae deletion strains, growth OD

For `COCCCNC(=S)N/N=C\c1cc(Cl)cc(Cl)c1O`, which normalized growth (locus YAR019C, strain CDC15, active compounds read low) is on record?
Its normalized growth is 0.958.

What about the normalized growth (locus YBL105C, strain PKC1, active compounds read low) of the same molecule?
The normalized growth was 0.946.

And the normalized growth (locus YBR135W, strain CKS1, active compounds read low)?
Its normalized growth is 0.957.

What about the normalized growth (locus YBR136W, strain MEC1, active compounds read low) of the same molecule?
The normalized growth was 0.956.

What about the normalized growth (locus YBR160W, strain CDC28, active compounds read low) of the same molecule?
Its normalized growth is 0.965.

What about the normalized growth (locus YDL017W, strain CDC7, active compounds read low) of the same molecule?
The normalized growth was 0.951.

What about the normalized growth (locus YDL028C, strain MPS1, active compounds read low) of the same molecule?
The normalized growth was 0.951.

What about the normalized growth (locus YDL101C, strain DUN1, active compounds read low) of the same molecule?
Its normalized growth is 0.959.

And the normalized growth (locus YDL108W, strain KIN28, active compounds read low)?
The normalized growth was 0.961.

And the normalized growth (locus YDL132W, strain cdc53, active compounds read low)?
Its normalized growth is 0.958.

What about the normalized growth (locus YDL214C, strain PRR2, active compounds read low) of the same molecule?
Its normalized growth is 0.942.

What about the normalized growth (locus YDR052C, strain DBF4, active compounds read low) of the same molecule?
The normalized growth was 0.956.

What about the normalized growth (locus YDR054C, strain cdc34, active compounds read low) of the same molecule?
Its normalized growth is 0.947.

What about the normalized growth (locus YDR226W, strain ADK1, active compounds read low) of the same molecule?
The normalized growth was 0.951.

And the normalized growth (locus YDR477W, strain SNF1, active compounds read low)?
Its normalized growth is 0.914.

What about the normalized growth (locus YER123W, strain YCK3, active compounds read low) of the same molecule?
The normalized growth was 0.944.

What about the normalized growth (locus YER133W, strain GLC7, active compounds read low) of the same molecule?
The normalized growth was 0.924.

And the normalized growth (locus YFL009W, strain cdc4, active compounds read low)?
Its normalized growth is 0.952.

And the normalized growth (locus YFL029C, strain CAK1, active compounds read low)?
The normalized growth was 0.958.

And the normalized growth (locus YFR003C, strain YPI1, active compounds read low)?
Its normalized growth is 0.954.

And the normalized growth (locus YFR019W, strain FAB1, active compounds read low)?
The normalized growth was 0.962.

And the normalized growth (locus YFR028C, strain CDC14, active compounds read low)?
Its normalized growth is 0.968.

What about the normalized growth (locus YGR040W, strain KSS1, active compounds read low) of the same molecule?
The normalized growth was 0.927.

And the normalized growth (locus YGR052W, strain FMP48, active compounds read low)?
Its normalized growth is 0.942.

And the normalized growth (locus YGR092W, strain DBF2, active compounds read low)?
Its normalized growth is 0.783.

And the normalized growth (locus YHR030C, strain SLT2, active compounds read low)?
The normalized growth was 0.797 (active).

And the normalized growth (locus YHR079C, strain IRE1, active compounds read low)?
Its normalized growth is 0.903.

And the normalized growth (locus YHR082C, strain KSP1, active compounds read low)?
Its normalized growth is 0.983.

And the normalized growth (locus YHR205W, strain SCH9, active compounds read low)?
Its normalized growth is 0.853.

What about the normalized growth (locus YIL147C, strain SLN1, active compounds read low) of the same molecule?
The normalized growth was 0.957.

And the normalized growth (locus YJL095W, strain BCK1, active compounds read low)?
The normalized growth was 0.904.

And the normalized growth (locus YJL128C, strain PBS2, active compounds read low)?
The normalized growth was 0.924.

And the normalized growth (locus YJL157C, strain FAR1, active compounds read low)?
The normalized growth was 0.918.

What about the normalized growth (locus YJR016C, strain ILV3, active compounds read low) of the same molecule?
The normalized growth was 0.957.

What about the normalized growth (locus YJR066W, strain TOR1 (second series), active compounds read low) of the same molecule?
The normalized growth was 0.887.

And the normalized growth (locus YJR066W, strain TOR1, active compounds read low)?
Its normalized growth is 0.957.

And the normalized growth (locus YKL048C, strain ELM1, active compounds read low)?
Its normalized growth is 0.936.

What about the normalized growth (locus YKL067W, strain YNK1, active compounds read low) of the same molecule?
Its normalized growth is 0.953.

What about the normalized growth (locus YKL101W, strain HSL1, active compounds read low) of the same molecule?
The normalized growth was 0.946.

What about the normalized growth (locus YKL193C, strain SDS22, active compounds read low) of the same molecule?
The normalized growth was 0.953.

And the normalized growth (locus YKL203C, strain TOR2, active compounds read low)?
Its normalized growth is 0.953.

And the normalized growth (locus YLR113W, strain HOG1, active compounds read low)?
Its normalized growth is 0.904.

And the normalized growth (locus YLR133W, strain CKI1, active compounds read low)?
The normalized growth was 0.924.

What about the normalized growth (locus YLR403W, strain SFP1, active compounds read low) of the same molecule?
Its normalized growth is 0.889.

And the normalized growth (locus YML070W, strain DAK1, active compounds read low)?
Its normalized growth is 0.95.

And the normalized growth (locus YMR001C, strain CDC5, active compounds read low)?
The normalized growth was 0.956.

And the normalized growth (locus YMR205C, strain PFK2 (second series), active compounds read low)?
Its normalized growth is 0.943.

What about the normalized growth (locus YMR277W, strain FCP1, active compounds read low) of the same molecule?
The normalized growth was 0.962.

And the normalized growth (locus YNL006W, strain LST8, active compounds read low)?
Its normalized growth is 0.963.

What about the normalized growth (locus YNL020C, strain ARK1, active compounds read low) of the same molecule?
The normalized growth was 0.903.

What about the normalized growth (locus YNL161W, strain CBK1, active compounds read low) of the same molecule?
Its normalized growth is 0.959.

What about the normalized growth (locus YNL183C, strain NPR1, active compounds read low) of the same molecule?
Its normalized growth is 0.988.

And the normalized growth (locus YNL207W, strain RIO2, active compounds read low)?
Its normalized growth is 0.957.

What about the normalized growth (locus YNL222W, strain SSU72, active compounds read low) of the same molecule?
Its normalized growth is 0.962.

What about the normalized growth (locus YNL307C, strain MCK1 (second series), active compounds read low) of the same molecule?
The normalized growth was 0.909.

And the normalized growth (locus YOL078W, strain AVO1, active compounds read low)?
The normalized growth was 0.962.

And the normalized growth (locus YOL136C, strain PFK27, active compounds read low)?
The normalized growth was 0.953.

And the normalized growth (locus YOR061W, strain CKA2, active compounds read low)?
The normalized growth was 0.951.

What about the normalized growth (locus YOR119C, strain RIO1, active compounds read low) of the same molecule?
The normalized growth was 0.989.

And the normalized growth (locus YOR231W, strain MKK1, active compounds read low)?
The normalized growth was 0.943.

What about the normalized growth (locus YOR329C, strain SCD5, active compounds read low) of the same molecule?
Its normalized growth is 0.96.

And the normalized growth (locus YPL031C, strain PHO85, active compounds read low)?
Its normalized growth is 0.904.

What about the normalized growth (locus YPL153C, strain RAD53, active compounds read low) of the same molecule?
The normalized growth was 0.903.

And the normalized growth (locus YPL204W, strain HRR25, active compounds read low)?
The normalized growth was 0.882.

And the normalized growth (locus YPL209C, strain IPL1, active compounds read low)?
Its normalized growth is 0.962.

What about the normalized growth (locus YPL256C, strain CLN2, active compounds read low) of the same molecule?
The normalized growth was 0.859 (active).

What about the normalized growth (locus YPR025C, strain CCL1, active compounds read low) of the same molecule?
Its normalized growth is 0.961.

What about the normalized growth (locus YPR106W, strain ISR1, active compounds read low) of the same molecule?
Its normalized growth is 0.955.

And the normalized growth (locus YPR111W, strain DBF20, active compounds read low)?
The normalized growth was 0.96.

And the normalized growth (strain NNK1, active compounds read low)?
The normalized growth was 0.955.

What about the normalized growth (strain TSCII, active compounds read low) of the same molecule?
The normalized growth was 0.956.
